Screens as filed in PubChem.
Pf growth 48h = inhibits P. falciparum growth in the first generation, 48 h; P. falciparum luciferase growth in erythrocytes, 48 h; Potency, µM (titrated, usually from 28.7 µM), for the others: top-dose activity change, negative = inhibition, actives largely listed as inhibitors; 310,000 compounds, 5.9% hits; further: potency means the concentration at half of the fitted maximal effect
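First compound was added to culture medium, then infected red cells at 0.1% parasitemia and 2% hematocrit (final). After incubation at 37 C under 5% CO2, luciferase detection reagent was dispensed and light output recorded.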
HCMV antiviral = human cytomegalovirus inhibition | 410,000 compounds, 4.5% hits | HFF cells, HCMV-luciferase reporter, 72 h; active compounds read low | activity change, negative = inhibition, % at 57.5 µM | AID 1259415; in the data active means activity change below about -60%; inconclusive means no clear call, values can overlap the other calls; inactive means above about -39%
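HFF cells seeded 16 h at 37C, treated with compounds, infected with luciferase-reporter HCMV at MOI 1 PFU/cell; luciferase read at 72 h post infection, normalized to buffer-only and Salinomycin controls.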
FBPA Giardia inh = Giardia lamblia aldolase inhibition. A8B2U2. purified Giardia FBPA. Potency, µM (series often up to 59.6 µM), for inactives: at the top dose activity, negative = inhibition, most hits filed as inhibitors. 290,000 compounds, 0.71% hits. AID 2451; further: potency means the concentration at half of the fitted maximal effect; nearly all actives have a fitted effect of over 55% in size
Target sequence (A8B2U2 whole entry, looked up): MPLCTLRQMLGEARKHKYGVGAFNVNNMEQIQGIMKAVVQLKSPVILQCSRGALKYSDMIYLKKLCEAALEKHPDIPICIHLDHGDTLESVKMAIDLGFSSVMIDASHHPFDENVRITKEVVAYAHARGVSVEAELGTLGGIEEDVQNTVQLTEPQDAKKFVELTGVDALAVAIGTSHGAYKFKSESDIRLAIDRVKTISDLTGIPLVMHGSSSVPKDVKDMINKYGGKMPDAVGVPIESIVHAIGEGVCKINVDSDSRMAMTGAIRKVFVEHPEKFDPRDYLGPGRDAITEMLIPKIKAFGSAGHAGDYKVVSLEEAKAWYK
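Giardia FBPA (40 nM reagent) was preincubated 10 min at RT with compound (up to 57.5 uM final), then substrate plus GAPDH/TPI/NAD/arsenate coupling system with diaphorase/resazurin was added; resorufin fluorescence (525/598 nm) was read after 20 min.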
Sm TGR inh = blocks Schistosoma mansoni thioredoxin glutathione reductase. Q962Y6. purified TGR, DTNB reduction, TNB absorbance 405 nm. Potency, µM (doses to about 114 µM), for the others: at the top dose activity change, negative = inhibition, usual class: inhibitors. 360,000 compounds, 3% hits; further: potency means the concentration at half of the fitted maximal effect; nearly all actives have a fitted effect of over 60% in size
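Kinetic colorimetric format: TGR-catalysed, NADPH-driven DTNB reduction monitored via TNB absorbance. Enzyme dispensed at 20 nM; compound exposure 15 min at room temperature before reaction start.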
Pf growth 96h = P. falciparum growth inhibition at 96 hours; 320,000 compounds, 6.9% hits; AID 504834; Potency, µM (series often up to 28.7 µM), without a hit: at the highest dose activity change, negative = inhibition, hits mostly inhibitors; P. falciparum luciferase reporter growth, 96 h; further: potency means the concentration at half of the fitted maximal effect
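Infected RBCs, 2% Hct / 0.05% parasitemia final; luciferase-reporter P. falciparum; cpd 96 h, 37 C, 5% CO2; luciferase detection reagent; luminescence.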
* = called active by the depositor; ? = inconclusive; / = no result shown; [ ] = remark or other dose. An excerpt weighted towards active compounds, which were near 14% of everything screened. Unless noted, the call rests on the fitted dose curve; in most records, active means well fitted curve in the direction sought with a large enough effect; inconclusive means small, poorly fitted or top-dose-only effect, or another doubt; inactive means no such curve, though single readings can be large; an effect the other way counts as inactive or inconclusive. On the % scale 0 is the no-effect control and ±100 the full control effect.

SMILES	Pf growth 48h	HCMV antiviral	FBPA Giardia inh	Sm TGR inh	Pf growth 96h
Cc1cccn2c(=O)c(C=O)c(Cl)nc12	-10%	-88*	-29%	6.3µM*	17%
COCCn1c(=O)cnc2cnc(OC)nc21	/	/	-2%	/	/
Cc1ccccc1N=C(N)Nc1ccccc1C	?	-32	-14%	-3%	10µM*
COc1ccccc1CNCC(O)(c1ccc(Cl)cc1)c1ccc(Cl)cc1	1.7µM*	-8	4%	-18%	1.7µM*
O=C(CCn1cccc1)N1CCc2ccccc21	16%	5	-1%	25µM*	87%
CC(=O)Nc1sc2c(c1-c1nc3ccccc3s1)CCN(C(C)C)C2	3.7µM*	/	-17%	16%	4.1µM*
CC(C)(C)c1ccc(-c2noc(CCC(=O)NCc3ccco3)n2)cc1	126%	-81*	-1%	-8%	327%
CCOc1ccc(C(C(=O)NCC2CCCO2)N(Cc2cccs2)C(=O)c2snc(C(N)=O)c2N)cc1 (stereo not given)	13µM*	-68*	9%	4%	?
COC(=O)c1sc2nc(CN3CCN(c4ccc(OC)cc4)CC3)[nH]c(=O)c2c1C	4%	-80*	-15%	-7%	?
COCCn1c(SCC(=O)Nc2ccc(F)cc2)nc2c([nH]c3ccccc32)c1=O	?	43	2%	0%	3.3µM*
COc1ccc(NC(=O)C2(C)CCN2C)cc1OC (stereo not given)	/	-28	/	/	/
CN1CCc2c(sc(NC(=O)CSc3ccc(F)cc3)c2-c2nc3ccccc3s2)C1	/	-16	/	-17%	/
COc1ccc(-c2n[nH]c(C)c2-c2ccc(Cl)cc2)c(O)c1OC	?	?	-1%	-9%	?
CCC(=NCc1ccccc1)C1=C(O)C(C(=O)OC)C(C)(C)CC1=O (stereo not given)	7%	-25	6%	0%	12µM*
COC(=O)/C=c1\sc2ncnn2c1=O	18%	3	?	1.4µM*	?
COc1ccccc1OCCNc1ccc(S(=O)(=O)N2CCCC2)cn1	-19%	-18	/	-2%	0%
Cc1cc(N2CCN(S(=O)(=O)c3ccc(Cl)cc3)CC2)c2ccccc2n1	/	-87*	4%	2%	/
CC(C)OCCCNC(=O)CN1C(=O)COc2ccc(S(=O)(=O)N3CCOCC3)cc21	/	-11	/	-1%	/
Cc1cc(OCC(=O)NNC(=O)c2ccncc2)cc(C)c1Cl	?	-13	/	4%	10µM*
COc1ccc(-c2cc(C(F)(F)F)nc(N3CCN(Cc4ccccc4)CC3)n2)cc1OC	10µM*	11	-10%	9%	69%
O=C(Nc1ccc2oc(-c3cccc4c(Br)cccc34)nc2c1)c1ccc(F)cc1	/	-3	/	-2%	/
CC(=O)Nc1ccc(OCCOc2ccc([N+](=O)[O-])cc2)cc1	52%	-72*	1%	3%	1%
O=C(CSc1nnc(CNC(=O)c2ccco2)o1)Nc1ccc(Br)cc1	30%	-7	5%	-21%	-10%
Fc1ccc(Br)cc1C1C=C(c2ccc(Br)cc2)Nc2ncnn21 (stereo not given)	/	-19	5%	-20%	?
O=C(NC(NC(=O)c1ccccc1)C(=O)c1ccccc1)c1ccccc1	-19%	2	1%	6%	2.3µM*
SMILES	Pf growth 48h	HCMV antiviral	FBPA Giardia inh	Sm TGR inh	Pf growth 96h
Cc1ccc(N=C2SC(C(=O)O)CC(=O)N2C)cc1C (stereo not given)	39%	14	3%	8%	12µM*
COc1ccc2c(C)cc(=O)oc2c1	/	-102*	0%	/	/
Cc1ccccc1-n1c(SCC(N)=O)nc2sc(-c3ccccc3)cc2c1=O	6%	21	10%	-4%	/
Cc1ccc(CNc2c(C)c(C)nc3nncn23)cc1	/	-25	/	1%	/
Cc1ccccc1-n1c(O)c(/C=N/NC(=O)c2ccccc2O)c(=O)[nH]c1=S	9%	-12	22%	-21%	23%
O=C1Nc2ccccc2N=C(c2ccccc2)C1N1CCOCC1 (stereo not given)	15%	62	-8%	1%	-13%
COc1ccc(NS(=O)(=O)c2ccc3[nH]c4c(c3c2)CCCC4)cc1Cl	/	1	/	3%	/
O=C(CSc1ccc(-c2ccccn2)nn1)Nc1ccc(F)cc1F	17%	5	/	0%	?
CN(c1ccccc1)S(=O)(=O)c1cccc(NC(=O)c2ccncc2)c1	-11%	?	1%	-1%	?
O=C(C1CC1)N(Cc1ccco1)c1nc(-c2ccccc2)cs1	?	5	-9%	32µM*	?
O=C1CN(C(=O)COC(=O)c2ccccc2NC(=O)c2ccco2)c2ccccc2N1	-10%	11	8%	-28%	13µM*
O=C(O)CNc1ncccc1[N+](=O)[O-]	7%	16	0%	11%	18%
Cc1ccc2[nH]c(=O)c(CN(Cc3ccc4c(c3)OCO4)Cc3nnnn3C3CCCC3)cc2c1	10µM*	-36	-3%	-19%	-1%
CCc1cc2c(=O)c(-c3nc4ccccc4n3C)coc2c(CN2CCCCC2)c1O	-19%	45	-12%	1%	2.9µM*
CC1(C)Oc2ccc(C(=O)NC3CCCCC3)cc2N(CC#N)C1=O	?	-28	-3%	-7%	?
COC(=O)c1nc(Cl)c(Cl)c(N)c1Cl	10µM*	-24	1%	0%	25%
Cc1ccc(N2C(S)=C(C#N)C(=O)NC2c2cccs2)cc1 (stereo not given)	1%	?	?	-4%	-4%
O=C(c1ccc2c(c1)N(Cc1ccccc1)CCS2)N1CCOCC1	-8%	-29	/	5%	-13%
Cc1ccccc1N1CC(C(=O)Nc2ccc(S(=O)(=O)N3CCOCC3)cc2)CC1=O (stereo not given)	-16%	-32	/	4%	36%
Cc1cc(C)c(C#N)c(N2CCN(c3ccccc3F)CC2)n1	29%	-2	1%	71%	12µM*
C[C@@H]1CN([C@@H](C)CO)C(=O)c2cc(Br)cnc2O[C@H]1CN(C)C(=O)C1CC1	/	-24	/	/	/
O=C(c1cccc(C(=O)N2CCN(c3ccccc3)CC2)c1)N1CCN(c2ccccc2)CC1	13µM*	?	-7%	?	/
CCOc1ccc2nc(C)cc(Nc3ccc(N4CCOCC4)cc3)c2c1	2.1µM*	/	-9%	-8%	2.6µM*
COc1ccc(CCNCC(O)Cn2c3ccccc3c3ccccc32)cc1OC (stereo not given)	?	-64*	1%	13%	?
CC(=O)c1ccc(OCC(C)C)c(CN2CCCCC2)c1	-3%	?	-6%	0%	3.7µM*
Cn1nc(-c2ccccc2)c(C#N)c1Sc1cccc(Cl)c1	?	-14	1%	23%	10µM*
CCCCCOC(=O)c1ccc(Nc2nc(C(=O)OCC)nc3ccccc23)cc1	/	4	/	-1%	/
